The source made the active and inactive calls.

The nature of assay [1]: optical density shifts of acrAB sulA E. coli – strain DRC41, OD650, 48 h, E. coli filamentation inducer project, primary screen (AID 1152).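 Further: E. coli MC1000 strain DRC41 lacking acrAB efflux pump and sulA.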 As to conditions: higher = more signal, called active from +8 up or from −8 down.
Assay [2] can be described thus: probe aLefty1 binding on compound microarray – biochemical, small-molecule microarray, 635/667 nm fluorescence, primary screen (AID 1153).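 Further: score merges spot fluorescence with signal-to-noise ratio from the scanned slide images.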 The conditions noted are these: higher = more signal.
The nature of assay [3]: plasmodial surface anion channel blockers, osmotic lysis – cell-based, P. falciparum Indochina, OD700, 1 h, primary screen (AID 1154). As to conditions: P. falciparum Indochina infected RBC osmotic lysis, higher = more signal, called active from +8 up or from −8 down.
Assay [4] is described as follows: plasmodial surface anion channel blockers, osmotic lysis – cell-based, P. falciparum Indochina, OD700, 2 h, primary screen (AID 1155).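 Further: lysis reports solute entry through the parasite surface anion channel PSAC.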 The conditions noted are these: P. falciparum Indochina infected erythrocytes, higher = more signal, called active from +8 up or from −8 down.
Assay [5] in a line: changes in parasitized red cell lysis, either direction – P. falciparum Indochina, OD700, 3 h, PSAC antagonist project, primary screen (AID 1156). As to conditions: P. falciparum-infected erythrocytes, osmotic lysis, higher = more signal, called active from +8 up or from −8 down.
Assay [6] can be described thus: plasmodial surface anion channel blockers, osmotic lysis – cell-based, P. falciparum Indochina, OD700, 18 h, primary screen (AID 1157). The conditions noted are these: P. falciparum Indochina infected erythrocytes, osmotic lysis OD700, 18 h; higher = more signal, called active from +8 up or from −8 down.
Assay [7] is described as follows: S6 kinase pathway phospho-S6 level changes – cell-based, A549, cytoblot, luminescence, serum-stimulated, primary screen (AID 1158).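 Further: serum-stimulated A549 lung adenocarcinoma cells; signal is phosphorylated S6 detected by cytoblot immunostaining with HRP secondary.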 As to conditions: 5 h, higher = more signal.
Assay [8] addresses NADPH oxidase 2 (Homo sapiens) (UniProt P04839). In words: compounds shifting NOX2 Amplex Red fluorescence – cell-based, HEK293-NOX2, PMA-stimulated, NOX inhibitor project, primary screen (AID 1159). Further: test concentration not given here. The conditions noted are these: 45 min, higher = more signal, called active from +8 up or from −8 down.
Assay [9] deals with NADPH oxidase 4 (Homo sapiens) (UniProt Q9NPH5). In words: compounds shifting NOX4 Amplex Red fluorescence – cell-based, HEK293-NOX4, tetracycline-induced, NOX inhibitor project, primary screen (AID 1160). As to conditions: HEK293-NOX4, Amplex Red H2O2 fluorescence, 45 min; higher = more signal, called active from +8 up or from −8 down.
Sequence of NADPH oxidase 4 (Homo sapiens) (Q9NPH5 whole entry, looked up): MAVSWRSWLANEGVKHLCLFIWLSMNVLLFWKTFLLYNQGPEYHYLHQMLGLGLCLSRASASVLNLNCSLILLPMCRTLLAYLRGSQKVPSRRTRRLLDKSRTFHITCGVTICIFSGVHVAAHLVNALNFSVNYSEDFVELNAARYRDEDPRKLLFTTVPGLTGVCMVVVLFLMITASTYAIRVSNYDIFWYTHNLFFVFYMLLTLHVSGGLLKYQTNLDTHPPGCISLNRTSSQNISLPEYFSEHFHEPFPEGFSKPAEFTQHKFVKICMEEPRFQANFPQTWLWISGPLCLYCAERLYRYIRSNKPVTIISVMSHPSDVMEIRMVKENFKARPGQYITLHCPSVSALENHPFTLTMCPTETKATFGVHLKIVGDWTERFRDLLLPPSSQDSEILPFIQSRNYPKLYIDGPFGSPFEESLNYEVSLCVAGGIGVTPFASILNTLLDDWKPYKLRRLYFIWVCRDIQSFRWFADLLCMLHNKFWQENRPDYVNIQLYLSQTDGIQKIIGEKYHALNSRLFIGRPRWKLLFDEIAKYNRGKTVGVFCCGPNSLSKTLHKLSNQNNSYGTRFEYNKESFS
Assay [10] concerns the target NADPH oxidase 5 (Homo sapiens) (UniProt Q96PH1). Put plainly: compounds shifting NOX5 Amplex Red fluorescence – cell-based, HEK293-NOX5, NOX inhibitor project, primary screen (AID 1161). As to conditions: HEK293-NOX5, ionomycin, 45 min, higher = more signal.
Assay [11] is described as follows: compound effects on lung adenocarcinoma cell viability – A549, calcein-AM fluorescence, 48 h, basal, profiling panel (AID 1162). Further: test concentration not given here. The conditions noted are these: higher = more signal.
Assay [12] can be described thus: compound effects on differentiated 3T3-L1 adipocyte viability – cell-based, 3T3-L1 adipocytes, calcein-AM fluorescence, 48 h, basal, profiling panel (AID 1163). Further: test concentration not given here. The conditions noted are these: 3T3-L1 adipocytes viability, higher = more signal.
Assay [13] in a line: compound effects on hepatocellular carcinoma cell viability – HepG2, calcein-AM fluorescence, 48 h, basal, profiling panel (AID 1164). Further: test concentration not given here. The conditions noted are these: higher = more signal.
Assay [14] can be described thus: compound effects on multiple myeloma cell viability – MM1S, calcein-AM fluorescence, 48 h, basal, profiling panel (AID 1165). Further: test concentration not given here. As to conditions: higher = more signal.
Assay [15] in a line: calcein-AM signal in unstimulated myeloma cells – cell-based, calcein-AM fluorescence, 48 h, PK04 Diversity Set, profiling panel (AID 1166).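 Further: cells grown under basal conditions without added stimulus; test concentration not given here.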 The conditions noted are these: RPMI8226 myeloma viability, higher = more signal.
Assay [16] is described as follows: JC-1 mitochondrial signal, unstimulated HepG2 cells – cell-based, JC-1 fluorescence, 24 h, 100 nL compound, profiling panel (AID 1167). Further: test concentration not given here. The conditions noted are these: HepG2 mitochondrial potential, higher = more signal.
Assay [17] in a line: JC-1 mitochondrial signal, unstimulated adipocytes – cell-based, JC-1 fluorescence, 3T3-L1 adipocytes, 24 h, 100 nL compound, profiling panel (AID 1168). Further: test concentration not given here. As to conditions: JC-1 mitochondrial fluorescence, higher = more signal, called active from +8 up or from −8 down.
The nature of assay [18]: JC-1 mitochondrial signal, unstimulated myeloma cells – cell-based, JC-1 fluorescence, RPMI8226, 24 h, 100 nL compound, profiling panel (AID 1169). Further: test concentration not given here. The conditions noted are these: JC-1 mitochondrial potential fluorescence, higher = more signal.
Assay [19] can be described thus: JC-1 mitochondrial signal, unstimulated MM1S myeloma – cell-based, JC-1 fluorescence, 24 h, 100 nL compound, profiling panel (AID 1170). Further: test concentration not given here. The conditions noted are these: MM1S mitochondrial potential, higher = more signal.
Assay [20] is described as follows: resazurin metabolic signal in A549 cells – cell-based, resazurin fluorescence, 24 h, PK04 Diversity Set, profiling panel (AID 1171). Further: test concentration not given here. As to conditions: A549 viability, higher = more signal, called active from +8 up or from −8 down.

Sequence of NADPH oxidase 2 (Homo sapiens) (P04839 whole entry, looked up): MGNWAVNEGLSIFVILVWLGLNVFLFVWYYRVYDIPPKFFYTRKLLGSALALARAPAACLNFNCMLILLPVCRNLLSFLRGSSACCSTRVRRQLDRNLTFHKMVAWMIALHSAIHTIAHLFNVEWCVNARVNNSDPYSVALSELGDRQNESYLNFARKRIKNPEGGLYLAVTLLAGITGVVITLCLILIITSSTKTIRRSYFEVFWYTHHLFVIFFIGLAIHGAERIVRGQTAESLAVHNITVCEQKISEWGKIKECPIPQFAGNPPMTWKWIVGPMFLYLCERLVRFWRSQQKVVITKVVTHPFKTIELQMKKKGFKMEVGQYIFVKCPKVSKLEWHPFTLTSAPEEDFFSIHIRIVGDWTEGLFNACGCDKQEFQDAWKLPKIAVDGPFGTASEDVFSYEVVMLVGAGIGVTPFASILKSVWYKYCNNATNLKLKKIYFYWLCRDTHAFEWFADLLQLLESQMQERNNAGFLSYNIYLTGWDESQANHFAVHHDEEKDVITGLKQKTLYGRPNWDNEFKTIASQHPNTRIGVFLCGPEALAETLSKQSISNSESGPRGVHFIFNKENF
Sequence of NADPH oxidase 5 (Homo sapiens) (Q96PH1 whole entry, looked up): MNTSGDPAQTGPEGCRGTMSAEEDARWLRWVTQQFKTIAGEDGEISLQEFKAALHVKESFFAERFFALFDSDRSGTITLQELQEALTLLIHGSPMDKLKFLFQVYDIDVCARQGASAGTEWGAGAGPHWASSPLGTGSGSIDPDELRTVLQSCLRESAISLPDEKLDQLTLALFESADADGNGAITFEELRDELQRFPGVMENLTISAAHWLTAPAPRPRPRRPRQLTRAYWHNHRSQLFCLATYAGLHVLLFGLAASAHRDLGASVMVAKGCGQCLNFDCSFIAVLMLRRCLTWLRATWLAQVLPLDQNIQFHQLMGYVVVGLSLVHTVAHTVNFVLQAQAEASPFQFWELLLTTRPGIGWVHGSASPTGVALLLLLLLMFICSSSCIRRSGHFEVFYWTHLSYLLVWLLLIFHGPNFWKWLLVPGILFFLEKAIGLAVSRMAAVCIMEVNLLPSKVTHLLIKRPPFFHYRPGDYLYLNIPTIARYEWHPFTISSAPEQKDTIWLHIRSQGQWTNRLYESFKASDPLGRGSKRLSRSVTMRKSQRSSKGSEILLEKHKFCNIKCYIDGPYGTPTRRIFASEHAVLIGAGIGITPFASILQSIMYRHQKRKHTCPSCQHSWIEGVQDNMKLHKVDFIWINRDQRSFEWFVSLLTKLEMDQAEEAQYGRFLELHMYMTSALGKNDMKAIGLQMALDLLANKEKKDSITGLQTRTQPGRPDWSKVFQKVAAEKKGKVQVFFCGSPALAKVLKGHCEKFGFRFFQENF

As for `C[C@@H](c1ccccc1)N1C(=O)[C@H]2[C@H]3[C@H](O)[C@H](O)CC(=NO[C@@H]4O[C@H](CO)[C@@H](O)[C@H](O)[C@H]4O)[C@@H]3CC[C@H]2C1=O`, the z-score in assay [1] is 0.387 (inactive); in [3], -0.091 (inactive); in [4], -0.076 (inactive); in [5] it was -0.698 (inactive); in [6], -0.137 (inactive); in assay [7] it was -0.689. The z-score is -0.119 (inactive) in assay [8]; 0.552 (inactive) in assay [9]; 0.0309 in [10]; -0.57 in assay [11]; 0.698 in assay [12]; -0.943 in assay [13]. Besides, the z-score in assay [14] was 0.21; in assay [15], -0.253; in assay [16], -0.688; in [17], 0.418 (inactive); in assay [18], -0.206; in assay [19], -0.189. In assay [20], the z-score was -0.644 (inactive). The composite z-score in assay [2] was -0.0272.

Regarding `COC(=O)[C@H](C)NC(=O)CCC1CC(OC(=O)NCc2ccc3c(c2)OCO3)CC2(CCCC(COC(=O)NCC(c3ccccc3)c3ccccc3)O2)O1` (stereo not given in full), the z-score was 0.246 (inactive) in [1]; 17.6 (active) in assay [3]; 4.8 (inactive) in assay [4]; 1.34 (inactive) in [5]; -0.685 (inactive) in assay [6]; 3.66 in assay [7]. The z-score in assay [8] was -1.25 (inactive); in [9], -1.5 (inactive); in assay [10], -3.77; in [11], -0.641; in [12] it was 0.155; in [13], -2.9. Further, the z-score is -3.53 in assay [14]; -3.99 in [15]; -1.01 in assay [16]; -0.013 (inactive) in assay [17]; -0.0228 in assay [18]; -0.794 in assay [19]. Moreover, the z-score in assay [20] was 1.76 (inactive). Also, the composite z-score in [2] was -0.0969.

As for `CCCNC(=O)OC[C@H]1O[C@H](CCON=C(C)CCN2CCc3nc(CC)c(CC)cc3C2)C=C[C@@H]1Oc1ccc(OC)cc1`, the z-score in assay [1] is -0.611 (inactive); in assay [3] it was 8.46 (active); in assay [4] it was 1.12 (inactive); in [5], 1.66 (inactive); in assay [6] it was 0.539 (inactive); in assay [7], 0.58. In addition, the z-score was -3.19 (inactive) in [8]; -1.7 (inactive) in assay [9]; -3.32 in [10]; -0.142 in assay [11]; 0.73 in assay [12]; -0.304 in assay [13]. For the same compound, the z-score in assay [14] is -2.95; in assay [15], -3.14; in [16] it was 4.22; in assay [17], -1.48 (inactive); in assay [18], -0.0505; in assay [19], 0.598. In addition, the z-score in [20] was -0.245 (inactive). Further, the composite z-score in assay [2] is -0.0949.

As to `CO[C@H]1COC(=O)[C@@H]2CCCN2C(=O)CC=C[C@@H](C)[C@H](OC)COC(=O)[C@@H](OCc2ccccc2)C=C[C@@H]1C`, the z-score in assay [1] is -0.33 (inactive); in [3], 0.946 (inactive); in assay [4] it was -0.82 (inactive); in assay [5] it was -0.0897 (inactive); in assay [6] it was -1.41 (inactive); in assay [7], 0.917. Besides, the z-score in assay [8] is 0.291 (inactive); in assay [9], 0.275 (inactive); in assay [10], 0.245; in assay [11] it was -0.622; in [12], 0.852; in [13], 0.305. The z-score is 0.41 in assay [14]; -0.697 in assay [15]; 0.887 in assay [16]; 0.377 (inactive) in [17]; 0.0666 in [18]; -0.305 in [19]. Moreover, the z-score in [20] was 0.0375 (inactive). The composite z-score in [2] was -0.147.

With `CC(C)CON=C1[C@H]2CCn3c(=O)n(Cc4cc5c(cc4Cl)OCO5)c(=O)n3[C@H]2[C@H](O)[C@@H]2O[C@H]12`, the z-score in [1] is -1.41 (inactive); in assay [3] it was 0.292 (inactive); in assay [4], -1.05 (inactive); in [5] it was 0.599 (inactive); in assay [6], -2.22 (inactive); in [7], 0.261. Moreover, the z-score was 0.42 (inactive) in [8]; 0.223 (inactive) in [9]; -0.799 in [10]; -1.37 in assay [11]; 0.719 in assay [12]; -0.0623 in [13]. The z-score is -0.053 in assay [14]; -0.62 in assay [15]; -0.0638 in assay [16]; -0.443 (inactive) in assay [17]; 0.207 in assay [18]; -0.354 in [19]. Also, in assay [20], the z-score was -0.647 (inactive). In addition, the composite z-score in [2] amounted to 0.0004.

As to `C#CCCCON=C1C[C@@H](O)[C@@H](O)[C@@H]2[C@@H]3C(=O)N(C(C)(C)C)C(=O)[C@@H]3CC[C@H]12`, the z-score in assay [1] was 0.233 (inactive); in assay [3] it was 3.84 (inactive); in assay [4], 0.371 (inactive); in assay [5], -0.342 (inactive); in assay [6] it was 0.204 (inactive); in assay [7] it was -0.162. Moreover, the z-score was -0.722 (inactive) in [8]; 0.132 (inactive) in assay [9]; 0.307 in assay [10]; 0.053 in assay [11]; -0.304 in [12]; 0.673 in assay [13]. Further, the z-score in assay [14] is 0.505; in [15], -0.413; in assay [16] it was -0.161; in [17] it was -0.505 (inactive); in assay [18], 0.386; in assay [19], -0.708. Besides, the z-score in assay [20] was -0.496 (inactive). This compound also came in with a composite z-score in assay [2] of 0.571.

The record behind these values is PubChem BioAssay.
